The supplement of paper PMC7695840
Where a name gives a salt, the structure may show the parent alone.

What follows are compounds tested on Staphylococcus aureus MW2 (mecA+) (assay: normalized DsRed fluorescence (growth of mecA+ strain) (fraction of control range); higher = more growth of mecA+ strain). Details: compound concentration: 150 uM; cefoxitin: subinhibitory; fluorescent label: DsRed.
How it was run: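 Two pre-induced S. aureus MW2 strains, one with the gene labeled by DsRed and one lacking it labeled by GFP, were mixed 1:1 in LB with a subinhibitory antibiotic dose set daily. The mix went at 5 µL/well onto 150 μM compound (1.5% DMSO) in 1536-well plates, single replicate, and grew unshaken 20 h at 37 °C, 90% humidity. DsRed (540/590) and GFP (485/520) values were scaled per plate between single-strain control medians, and plates with high untreated ratios or rows with DsRed/GFP >10 were left out.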

Compared with `NC(=O)c1ncn([C@@H]2O[C@H](CO)[C@@H](O)[C@H]2O)c1N` [Acadesine], `CN[C@@H]1[C@H](O[C@H]2[C@H](O[C@H]3[C@H](O)[C@@H](O)[C@H](NC(=N)N)[C@@H](O)[C@@H]3NC(=N)N)O[C@@H](C)[C@]2(O)CO)O[C@@H](CO)[C@H](O)[C@H]1O` is higher in “normalized DsRed fluorescence” value: 0.776 for the first, 0.832 for the second.

Compared with `COC(=O)N[C@H](C(=O)N1CCC[C@H]1c1ncc(-c2ccc(-c3ccc(-c4cnc([C@@H]5CCCN5C(=O)[C@@H](NC(=O)OC)C(C)C)[nH]4)cc3)cc2)[nH]1)C(C)C`, `CCOc1cc(CC(=O)N[C@@H](CC(C)C)c2ccccc2N2CCCCC2)ccc1C(=O)O` is lower in “normalized DsRed fluorescence” value: 0.788 for the first, 0.578 for the second.

First: CC[N+](CC)(CC)CCOc1cccc(OCC[N+](CC)(CC)CC)c1OCC[N+](CC)(CC)CC
Second: C[C@H](Cc1cc2c(c(C(N)=O)c1)N(CCCO)CC2)NCCOc1ccccc1OCC(F)(F)F [Silodosin (Rapaflo)]
The “normalized DsRed fluorescence” value of the first is lower: 0.336 for the first, 1.1 for the second.

Going from `Cc1cccc(Nc2ccccc2C(=O)O)c1C` [Mefenamic Acid] to `CCCCNc1cc(C(=O)O)cc(S(N)(=O)=O)c1Oc1ccccc1`, the “normalized DsRed fluorescence” value rises from 0.169 to 0.877.

Going from `CCc1cc(C(N)=S)ccn1` to `NC(=O)c1ccccc1O`, the “normalized DsRed fluorescence” value rises from 0.65 to 0.666.

Going from `C[C@@H]1C[C@H]2[C@@H]3CCC4=CC(=O)C=C[C@]4(C)[C@@]3(Cl)[C@@H](O)C[C@]2(C)[C@@]1(OC(=O)c1ccco1)C(=O)CCl` to `CCCCC(=O)O[C@H]1CC[C@H]2[C@@H]3CCc4cc(O)ccc4[C@H]3CC[C@]12C`, the “normalized DsRed fluorescence” value falls from 1.18 to 0.605.

Going from `CCS(=O)(=O)N1CC(CC#N)(n2cc(-c3ncnc4[nH]ccc34)cn2)C1` to `Nc1nc(=O)c2nc(CNc3ccc(C(=O)N[C@@H](CCC(=O)O)C(=O)O)cc3)cnc2[nH]1`, the “normalized DsRed fluorescence” value falls from 1.85 to 0.831.

Compared with `N#Cc1ccc(C(c2ccc(C#N)cc2)n2cncn2)cc1`, `CN1CCN(C(c2ccccc2)c2ccccc2)CC1` is higher in “normalized DsRed fluorescence” value: 0.758 for the first, 1.32 for the second.

Going from `CCCN(CCC)CCc1cccc2c1CC(=O)N2` to `CCCCC(=O)N(Cc1ccc(-c2ccccc2-c2nnn[nH]2)cc1)[C@H](C(=O)O)C(C)C`, the “normalized DsRed fluorescence” value falls from 1.03 to 0.898.

Compared with `NC[C@@H]1O[C@H](O[C@H]2[C@@H](O)[C@H](O[C@@H]3[C@@H](O)[C@H](N)C[C@H](N)[C@H]3O[C@H]3O[C@H](CO)[C@@H](O)[C@H](O)[C@H]3N)O[C@@H]2CO)[C@H](N)[C@@H](O)[C@@H]1O`, `CCNC(=O)CCC/C=C\C[C@@H]1[C@@H](/C=C/[C@@H](O)CCc2ccccc2)[C@H](O)C[C@@H]1O` [Bimatoprost] is higher in “normalized DsRed fluorescence” value: 0.794 for the first, 0.865 for the second.

First: CN1C(C(=O)Nc2ccccn2)=C(O)c2sc(Cl)cc2S1(=O)=O
Second: COc1ccc(CNc2nc(N3CCC[C@H]3CO)ncc2C(=O)NCc2ncccn2)cc1Cl [Avanafil]
The “normalized DsRed fluorescence” value of the first is lower: 0.318 for the first, 0.718 for the second.

Going from `CC(=O)Nc1c(I)c(NC(C)=O)c(I)c(C(=O)O)c1I` to `COCCOC(=O)C1=C(C)NC(C)=C(C(=O)OC(C)C)C1c1cccc([N+](=O)[O-])c1` (stereo not given), the “normalized DsRed fluorescence” value falls from 1.13 to 0.85.

First: O=NN(CCCl)C(=O)NCCCl
Second: O=C(O)CCCCCCCC(=O)O
The “normalized DsRed fluorescence” value of the first is higher: 0.898 for the first, 0.443 for the second.

First: Nc1nc(=O)[nH]cc1F
Second: CCC1(C)OC(=O)N(C)C1=O (stereo not given)
The “normalized DsRed fluorescence” value of the first is lower: 0.62 for the first, 0.876 for the second.

First: CC(C)OC(=O)OCOP(=O)(CO[C@H](C)Cn1cnc2c(N)ncnc21)OCOC(=O)OC(C)C [Tenofovir Disoproxil Fumarate]
Second: CCOC(=O)[C@H](CCc1ccccc1)N[C@@H](C)C(=O)N1Cc2ccccc2C[C@H]1C(=O)O
The “normalized DsRed fluorescence” value of the first is lower: 0.514 for the first, 0.737 for the second.

First: CC[C@@H]([C@H](C)O)n1ncn(-c2ccc(N3CCN(c4ccc(OC[C@@H]5CO[C@@](Cn6cncn6)(c6ccc(F)cc6F)C5)cc4)CC3)cc2)c1=O [Posaconazole]
Second: CCCc1nc2c(C)cc(-c3nc4ccccc4n3C)cc2n1Cc1ccc(-c2ccccc2C(=O)O)cc1
The “normalized DsRed fluorescence” value of the first is higher: 0.572 for the first, 0.194 for the second.

First: C#C[C@]1(OC(C)=O)CC[C@H]2[C@@H]3CCC4=C[C@@H](OC(C)=O)CC[C@@H]4[C@H]3CC[C@@]21C
Second: N#C[C@@H]1CCCN1C(=O)CNC12CC3CC(CC(O)(C3)C1)C2 [Vildagliptin (LAF-237)]
The “normalized DsRed fluorescence” value of the first is higher: 0.568 for the first, 0.519 for the second.

First: CC(=O)N[C@H]1[C@H]([C@H](O)[C@H](O)CO)OC(C(=O)O)=C[C@@H]1NC(=N)N [Zanamivir (Relenza)]
Second: CC(=O)c1ccc(S(=O)(=O)NC(=O)NC2CCCCC2)cc1
The “normalized DsRed fluorescence” value of the first is lower: 0.719 for the first, 0.729 for the second.

Going from `O=C(NCCN1CCOCC1)c1ccc(Cl)cc1` [Moclobemide] to `CCOC(=O)[N-]c1c[n+](N2CCOCC2)no1`, the “normalized DsRed fluorescence” value rises from 0.739 to 0.863.

Going from `CN1CCN(c2c(F)cc3c(=O)c(C(=O)O)cn(CCF)c3c2F)CC1` [Fleroxacin (Quinodis)] to `CC(C)(C)NCC(O)c1ccc(O)c(CO)c1` (stereo not given) [Salbutamol sulfate (Albuterol)], the “normalized DsRed fluorescence” value rises from 0.075 to 0.695.
